Measured values: PubChem BioAssay (NCI)
This is part of a sample that, as a whole, favours compounds with a hit. Of some 79,000 tested, about 15% had one in any assay. A number with no mark means an inactive call. The source made the active and inactive calls. Rule as the data show it: active = growth inhibition above about 70%; inactive = the rest.

How the values were obtained:
[1] = NCI Yeast Anticancer Drug Screen. Data for the rad50 strain (AID 155);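 also: 0% = growth of vehicle-only cultures of the same strain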; conditions: S. cerevisiae rad50 strain growth inhibition; at 50.0 µM; stronger effect = higher value
Procedure, shortened: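 Yeast carrying a defined DNA repair defect were exposed to test compounds, and growth was compared with vehicle-treated controls to give percent inhibition.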

[2] = NCI Yeast Anticancer Drug Screen. Data for the mec2-1 strain (AID 157); conditions: S. cerevisiae mec2-1 strain, at 50.0 µM, stronger effect = higher value
Procedure, shortened: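 Vehicle-treated cultures served as reference for growth inhibition of compound-exposed mec2-1 yeast.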

[3] = NCI Yeast Anticancer Drug Screen. Data for the sgs1 mgt1 strain (AID 161);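 also: 0% = growth of cultures given vehicle only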; conditions: S. cerevisiae sgs1 mgt1 strain, at 50.0 µM, stronger effect = higher value
Procedure, shortened: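 Mutant yeast exposed to compound; growth scored against vehicle-only wells.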

[4] = NCI Yeast Anticancer Drug Screen. Data for the cln2 rad14 strain (AID 165);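 also: 0% = growth equal to vehicle treated cultures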; conditions: S. cerevisiae cln2 rad14 strain, at 50.0 µM, stronger effect = higher value
Procedure, shortened: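 Each compound was tested on cln2 rad14 yeast. Inhibition of growth was calculated against vehicle-exposed controls.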

[5] = NCI Yeast Anticancer Drug Screen. Data for the bub3 strain (AID 167); conditions: S. cerevisiae bub3 mutant strain, at 50.0 µM, stronger effect = higher value
Procedure, shortened: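 Compounds were applied to a genetically altered yeast strain carrying a cell-cycle control defect. Growth inhibition was scored against vehicle-treated controls.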

[6] = NCI Yeast Anticancer Drug Screen. Data for the mlh1 rad18 strain (AID 175); conditions: S. cerevisiae mlh1 rad18 strain growth inhibition; at 50.0 µM; stronger effect = higher value
Procedure, shortened: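 Vehicle-treated cultures served as the reference for growth inhibition in a yeast strain carrying DNA damage repair alterations exposed to each compound.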

Compound	growth inhibition [1]	growth inhibition [2]	growth inhibition [3]	growth inhibition [4]	growth inhibition [5]	growth inhibition [6]
CCCCOB(OCCCC)Oc1c(C(C)(C)C)cccc1C(C)(C)C	2.7%	-4.6%	-4.7%	9.8%	-5.65%	3.75%
CCN(CC)C(=O)Cc1ccc2c3c(cccc13)CC2	-2.45%	-2.05%	-1.75%	-0.75%	1.6%	11.6%
CCC1(c2ccccc2)CCCC/C1=N/NC(N)=O (stereo unspecified)	2.55%	-16.6%	-0.8%	2.2%	-6.05%	-8.7%
N#Cc1cc(C#N)c(N)nc1N	14.1%	6.35%	1.8%	13.4%	-1.25%	-5.7%
COC1(OC)C2(Cl)C(Cl)=C(Cl)C1(Cl)C1CCCCC12 (stereo unspecified)	12.7%	11.1%	15.5%	-57%	-5.15%	2.3%
ClC1C2c3ccccc3C1C1C2C2(c3ccccc3)OC1(c1ccccc1)c1ccccc12 (stereo unspecified)	12.7%	1.65%	-3.2%	-60.1%	-2%	0.2%
O=C1c2ccccc2C2(O)Nc3cc(O)ccc3C12O (stereo unspecified)	-24.6%	-23.1%	-15.1%	-14.1%	-11.8%	-19.6%
COc1ccc(OC)c(NC(=O)Sc2c(Cl)c(Cl)nc(Cl)c2Cl)c1	18.4%	13.2%	16.2%	-8.9%	-0.05%	-10.2%
CCN(CC)c1ccc2c(C)cc(=O)oc2c1	6.35%	-10.6%	6.35%	3.8%	12.9%	0.9%
COc1ccc2nc(NCCNCCO)cc(NCCNCCO)c2c1	-12.2%	-3.25%	1.2%	4.65%	-0.75%	11.3%
O=C1c2ccccc2S[C@@H](O)[C@@H]2CCCN12	-31.9%	-13.7%	-64.7%	-13.7%	-41.8%	-41.7%
Cc1ccc(Cl)cc1NC(=O)Nc1cc(Cl)c(Cl)cc1C	3.55%	45%	43.5%	-2.5%	45.9%	33.3%
CCOc1cc(/C=C2\N=C(c3ccccc3)OC2=O)ccc1O	5%	1.2%	2.6%	-50.8%	-12.8%	-2.75%
CC(=O)OC1C(C2COCO2)OCOC1C1COCO1 (stereo unspecified)	-3.3%	-7.15%	3.5%	-16.6%	-6.65%	-18%
CNC(=O)c1ccc(C(=O)NC)cc1	-19.1%	-26.1%	-42.9%	3.95%	-41.9%	-1.75%
CNC(=O)SCC(NC(=O)CCC(N)C(=O)O)C(=O)NCC(=O)O (stereo unspecified)	-7.45%	9.55%	27.4%	28.4%	18.4%	36.3%
CCC(=O)NCCCCCN1CCCCC1	8.55%	5.35%	9.75%	-15.6%	-1.1%	9.05%
CC(C)=CCN(N=O)c1ncnc2nc[nH]c12	-10.1%	31.1%	-24.8%	-2.5%	18.9%	9.85%
CCCCCCOC(=O)CCBr	5%	2.35%	-3.15%	-4.55%	4.55%	1.4%
CCN(CC)Cc1cc(OC)c(OC)c(OC)c1	-8.3%	-14.5%	-6.6%	-50.9%	7%	-18.1%
FC(F)(F)C[P+](c1ccccc1)(c1ccccc1)c1ccccc1	40.9%	13.1%	15.3%	16.9%	11.5%	26%

Compound	growth inhibition [1]	growth inhibition [2]	growth inhibition [3]	growth inhibition [4]	growth inhibition [5]	growth inhibition [6]
O=C(Nc1ccc(Cl)c(Cl)c1)OCC1CC2C=CC1C2 (stereo unspecified)	95.2% (active)	97.8% (active)	97.3% (active)	94.8% (active)	94.9% (active)	95% (active)
O=C(CN1CCOCC1)CC(O)(C(F)(F)F)C(F)(F)F	0.35%	2.05%	-1.65%	7.1%	1.85%	72.7% (active)
O=C(NO)/C(CC(=O)c1ccc(O)cc1)=N\O	-8.9%	-10.4%	-6.9%	-11.2%	-3.7%	4.7%
Oc1ccc(Br)cc1C=Nc1ccccc1	26.3%	18.9%	40.8%	29.4%	26.2%	14.9%
N#Cc1nnn(-c2ccccc2)n1	24.2%	13.5%	2.9%	-15.7%	4%	22.5%
COC(=O)C1C(C(=O)OC)C(C(=O)OC)C1C(=O)OC (stereo unspecified)	1.6%	-0.35%	-0.45%	9.5%	1.4%	26.9%
N#CC1=C(c2ccccc2)NN(Cc2ccccc2)C(c2ccc(Cl)cc2)CC1=O (stereo unspecified)	31.9%	7.25%	8.25%	-44.1%	2.6%	30.6%
N#Cc1c2c(c(=O)n3c1[nH]c1ccccc13)CCCC2	16.2%	5.35%	19.8%	7.95%	18.4%	18.5%
COc1cccc(-c2cc(=O)c3cccnc3[nH]2)c1	-49.4%	3.25%	28.8%	7.45%	26.6%	13.9%
Cn1ncc2[nH]c(=O)n(OS(=O)(=O)c3ccccc3)c(=O)c21	17.3%	-16.9%	-15.5%	4.3%	0.9%	5%
COC(=O)CC1(C(=O)OC)Nc2ccccc2C(=O)O1 (stereo unspecified)	2.65%	21.7%	18.8%	-11.1%	-11.1%	2.9%
C1CSCCCSCCSCCCSC1	-15.1%	-9.45%	3.6%	5.3%	0.2%	4.45%
S=C(/C=C1\SC(=Nc2ccccc2)C(=Nc2ccccc2)N1c1ccccc1)Nc1ccccc1	1.25%	-9%	-9.6%	-4.1%	10.3%	1.35%
Cc1cc(N(CCC#N)CCC#N)ccc1/C=C1N=C(/C=C\c2ccccc2)OC\1=O	5.5%	-8.5%	5.5%	12.2%	10.3%	5.3%
Cc1ccc(NC(=O)OCCOc2ccccc2)cc1NC(=O)OCCOc1ccccc1	10.3%	17.1%	28%	6.3%	3.1%	33.9%
CCC(=O)O[C@@H]1C2C(OC(C)=O)C34COC(C)([C@@H]3C3C(C[C@]3(C)OC(C)=O)[C@@H](OC(=O)c3ccccc3)C4=O)[C@H](OC(C)=O)[C@@]2(OC(C)=O)C[C@@H]1C (stereo partly specified)	4.2%	-6.65%	4.85%	0.45%	9.95%	4.35%
CCC(=O)CCN(CC)CC	-39.6%	-33.3%	-55.8%	-5%	-35.3%	-40.4%
CC(NC(=O)c1ccccc1)C1CCCCC1 (stereo unspecified)	-5.2%	-1.85%	-1.4%	-49.8%	-12.7%	0.75%
O=C(NCCCCl)c1c(O)c2ccccc2[nH]c1=O	58.8%	25.5%	52%	18.1%	46.2%	27.8%
OCCNc1nc(NCCO)c2cn[nH]c2n1	0.5%	0.45%	-1.15%	-12.7%	5.75%	0.55%
